Laboratory results: PubChem BioAssay (EPA / NIEHS)
Active and inactive are the calls of the source. How the source made its calls: active means hit-call score of the fitted dose curve at least 0.9, where 1 is the maximum; inactive means score below 0.9.

read-out: Cytochrome P450 2C19 (Homo sapiens) (UniProt P33261); assay: LTEA_HepaRG_CYP2C19: Life Technologies and Expression Analysis (LTEA) Assay for CYP2C19 using HepaRG (AID 2283482); settings: mRNA level, 48 h; actives raise or lower the signal
Experimental: LTEA_HepaRG is a cell based, multiplexed-readout assay that uses HepaRG, a human liver cell line, with measurements taken at 48 hours after chemical dosing on a 96-well plate.LTEA_HepaRG_CYP2C19 is one of 102 assay component(s) measured in the LTEA HepaRG cell culture assay. It is a marker of NR mediated metabolism.Data from the assay component LTEA_HepaRG_CYP2C19 was analyzed into 1 endpoint. This assay endpoint, LTEA_HepaRG_CYP2C19, was analyzed with bidirectional fitting relative to DMSO as the negative control and baseline of activity. Using a type of inducible reporter, measures of mRNA induction for gain or loss-of-signal activity can be used to understand regulation of transcription factor activity. To generalize the intended target to other relatable targets, this assay endpoint is annotated to the cyp intended target family, where the subfamily is xenobiotic metabolism.
A total of 1060 chemcials from the ToxCast library were tested in eight-point concentration-response experiments. Cell culture and cytotoxicity assays were conducted at Thermo Fisher Scientific's Custom Services facility (Madison, WI). A single lot of human HepaRG cells (Thermo Fisher Scientific, Frederick, MD) was used for the cell culture experiments. 96-well format collagen type I coated plates of human HepaRG cells were prepared using established methods. Briefly, cryopreserved HepaRG cells were thawed, plated at a density of approximately 100,000 cells/well in HepaRG Thaw, Plate, and General Purpose media (HPRG770, Thermo Fisher Scientific), and incubated for 48 hours. 0.5% DMSO was selected as vehicle control to balance the requisite need of DMSO in HepaRG cultures to maintain differentiation (for example, baseline metabolism, proportions of hepatocytes vs. cholangiocytes), while enabling further hepatic receptor pathway activation (for example, PXR and CAR) in response to chemical exposure. 48 hours after plating, the culture medium was replaced with HepaRG Serum-Free Incudtion Media. Cells were exposed to each test chemical in duplicate and maintained in CO2 incubators for another 48 hours. Chemical plates were thawed to room temperature and 200x concentrations of treatment groups were prepared. 8-point conentration-reponse curves were made with the highest exposure at 100 uM, followed by half-log dilutions, all in 0.5% DMSO. Each test plate contained variouse controls, induction positive controls (1mM phenobarbital), cytotoxicity positive controls ([…] aflatoxin B1), vehicle controls (0.5% DMSO), and total lysis controls (0.5% DMSO). Cell morphology images were taken using an Essen IncuCyte FLR automated microscope, with six 96-well plates imaged in about 24 minutes. Images were captured and exported and JPEG files. Spent culture media was transfered to black-well plates for the LDH assay, and remaining media was sorted at -80 C for later use. Cells were treated with RLT buffer and frozen until shipped for gene expression analysis. Total RNA was isolated from the cell suspension in 75 uL of Buffer RLT (Qiagen, Germantown, MD 20874) by Quintiles/Expression Analysis (Durham, NC) using a custom isolation procedure. Total RNA from each plate well was transferred to a preamplification plate. Fluidigm's 96.96 Dynamic ArrayTM (Fluidigm, Amsterdam, the Netherlands) technology was used for gene expression analyses by quantitative reverse transcription polymerase chain reaction (qRT-PCR, performed by Quintiles/Expression Analysis, Durham, NC)89. Standard TaqManTM Assays (Applied Biosystems/ThermoFisher Scientific, Foster City, CA) were used to assess the expression of 93 genes selected based on their selectivity and sensitivity to important hepatic receptors known to be modulated by environmental chemicals; importance in human hepatocyte functionality; and hepatotoxicity. […]

Cytochrome P450 2C19 (Homo sapiens), sequence (P33261 whole entry, looked up): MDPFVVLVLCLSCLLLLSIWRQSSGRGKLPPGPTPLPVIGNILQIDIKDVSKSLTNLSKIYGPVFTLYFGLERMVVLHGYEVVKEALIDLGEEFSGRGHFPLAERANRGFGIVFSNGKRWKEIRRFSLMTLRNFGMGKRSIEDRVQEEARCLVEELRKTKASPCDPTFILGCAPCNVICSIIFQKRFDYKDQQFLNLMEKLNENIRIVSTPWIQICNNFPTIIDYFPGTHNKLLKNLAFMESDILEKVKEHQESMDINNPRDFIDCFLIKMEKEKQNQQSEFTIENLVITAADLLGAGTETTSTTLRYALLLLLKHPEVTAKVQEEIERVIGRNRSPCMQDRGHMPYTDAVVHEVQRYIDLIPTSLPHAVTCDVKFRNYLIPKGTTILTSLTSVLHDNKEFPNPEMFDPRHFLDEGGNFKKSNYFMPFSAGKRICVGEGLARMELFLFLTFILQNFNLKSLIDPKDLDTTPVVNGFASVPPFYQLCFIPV

SMILES | outcome | AC50
O=P1(N(CCCl)CCCl)NCCCO1 (stereo not given) | inactive | 
O=P(Oc1ccccc1)(Oc1ccccc1)Oc1ccccc1 |  | 2.95 µM (active)
Cc1cccc(N)c1 | inactive | 
CCC(C)(C)c1ccc(O)cc1 | inactive | 
O=[N+]([O-])c1ccccc1 | inactive | 
O=C(O)C1C(C(=O)O)C2(Cl)C(Cl)=C(Cl)C1(Cl)C2(Cl)Cl (stereo not given) | inactive | 
CCCCc1ccccc1 | inactive | 
CCCN(CCC)c1c([N+](=O)[O-])cc(C(C)C)cc1[N+](=O)[O-] |  | 9.77 µM (active)
c1ccc2c(c1)Nc1ccccc1S2 |  | 50 µM (active)
CCNc1nc(Cl)nc(NC(C)(C)C)n1 |  | 2.46 µM (active)
CCCCN(CCCC)N=O | inactive | 
OCC1CO1 (stereo not given) | inactive | 
CCCCN(CCCC)SN(C)C(=O)Oc1cccc2c1OC(C)(C)C2 |  | 16.7 µM (active)
Nc1ccc(Cl)cc1 | inactive | 
ClC(Cl)c1ccccc1 | inactive | 
c1ccc(OP(Oc2ccccc2)Oc2ccccc2)cc1 | inactive | 
CCOS(=O)(=O)OCC | inactive | 
CCOC(=O)c1ccccc1C(=O)OCC | inactive | 
CC(C)(C)OOC(C)(C)C | inactive | 
CCN(CC)c1ccccc1 | inactive | 

SMILES | outcome | AC50
O=C(O)C(Cl)Cl | inactive | 
CCOP(=S)(OCC)SCSCC |  | 11.2 µM (active)
Cc1ccc(N)cc1N | inactive | 
[N-]=[N+]=[N-] | inactive | 
CC(Cc1ccc(OCC(=O)O)cc1)NCC(O)c1csc(C(F)(F)F)n1 (stereo not given) | inactive | 
ClC1=C(Cl)C2(Cl)C3C(Cl)C(Cl)CC3C1(Cl)C2(Cl)Cl (stereo not given) |  | 2.42 µM (active)
Nc1ccc2ccccc2c1 |  | 26.7 µM (active)
CCCCCCCc1ccc(O)cc1 | inactive | 
Cc1ccc([N+](=O)[O-])cc1C | inactive | 
COCCOCCO |  | 2.31 µM (active)
c1cc2c3c(cccc3c1)CC2 | inactive | 
ClC(Cl)(Cl)c1ccccc1 | inactive | 
CCOP(=S)(Oc1ccc([N+](=O)[O-])cc1)c1ccccc1 (stereo not given) |  | 6.06 µM (active)
CC(Cl)(Cl)C(=O)O | inactive | 
CCC1(c2ccccc2)C(=O)N=C(O)NC1=O (stereo not given) |  | 63.6 µM (active)
CN(C)C(=O)Cl | inactive | 
c1nc[nH]n1 | inactive | 
O=[N+]([O-])c1ccc(Cl)c(Cl)c1 | inactive | 
Nc1cc2c3c(c1)C(c1ccccc1)=N[C@@H](NC(=O)c1cccnc1)C(=O)N3CC2 |  | 9.8 µM (active)
CCOc1ccc(C(C)(C)COCc2cccc(Oc3ccccc3)c2)cc1 |  | 4.25 µM (active)
